# Compounds without any hit were thinned out: in the full panel of roughly 83,000, 20% have a hit.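 Note: values are percent growth. 100 is the growth of untreated cells, values between 100 and 0 indicate rising inhibition; between -100 and 0 indicates cell death.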 Values without a mark were called inactive. The calls were made as follows: active = growth percent below 10; inactive = the rest.
# Tested on: NCI-H522 lung
# Assay: NCI-60 one-dose screen, 48 h (100 = growth as untreated, 0 = no growth, -100 = all killed)
# Conditions: 10 µM
row,Compound,growth [%]
1,COc1ccc(C2=Cc3ccc(OC(C)=O)cc3OC2)cc1,75.4
2,Cc1nc2cc(-n3c(-c4ccc(F)cc4)nc4ccccc4c3=O)ccc2n1Cc1ccccc1,44.5
3,Cc1nnc2c3nnc(-c4ccc(Cl)cc4)n3c3ccccc3n12,86.6
4,Cc1cc(C)c2c(Nc3ncnc4c3sc3nc(C)cc(C)c34)n[nH]c2n1,96.9
5,CCCCNC(=O)Oc1ccc(/C(=C(\C)c2ccc(OC)cc2)c2ccc(OCCN3CCCCC3)cc2)cc1,74

# Tested on: A549/ATCC NSCLC
# Assay: as above
# Conditions: 10 µM
row,Compound,growth [%]
1,COc1cc(C2CC(=O)Nc3c2c(C)nn3-c2nc3ccccc3[nH]2)cc(OC)c1O (stereo unspecified),40.1
2,CCCCC(CC#N)(CCC)CCC,94.4
3,COc1cc(C)c2sc3ccccc3c(=O)c2c1NCCN(C)C,28.8
4,O=C(CCl)N1c2ccccc2Sc2ccc3ccccc3c21,38
5,CCOC(=O)Nc1ccc2c(c1)C(=O)N(CC)c1ccccc1O2,19.4
6,COc1ccc(/C=C(\c2cc(OC)c(OC)c(OC)c2)c2nnc(-c3cccs3)o2)cc1,77.5
7,COc1ccc(-c2cc(/C=C/C(=O)c3ccc(N)cc3)[nH]n2)cc1OC,32
8,CCCCCCCCCCSC(=N)N (tested in a mixture with another compound),75.3
9,CC(=O)CS(C)(=O)=O,96.7
10,Nc1ccc2c(c1)Cc1cc(N)c(Cl)cc1-2,88.2
11,CCOC(=O)c1cc(-c2ccccc2)nc(N)n1,102

# From PubChem BioAssay (NCI)
